Inconclusive results are not listed. The source made the active and inactive calls. The call rests on the fitted dose curve; in most records, active means well fitted curve in the direction sought with a large enough effect in the repeat runs; inconclusive means weak or mixed curves; inactive means no such curve, though single readings can be large; an effect the other way counts as inactive or inconclusive.
The molecules below were run against Cytochrome P450 2C19 (Homo sapiens) (UniProt P33261) (assay: Cytochrome P450 Family 2 Subfamily C Member 19 (CYP2C19) small molecule antagonists: luciferase reporter qHTS assay (AID 1671197; further: nearly all actives have a fitted effect of over 65% in size; further: potency means the concentration at half of the fitted maximal effect)). Details: P450-Glo CYP2C19 enzyme, luciferin luminescence, 1 h; series mostly up to 115 µM; activity change, negative = inhibition: at the top concentration.
Sequence of Cytochrome P450 2C19 (Homo sapiens) (P33261 whole entry, looked up): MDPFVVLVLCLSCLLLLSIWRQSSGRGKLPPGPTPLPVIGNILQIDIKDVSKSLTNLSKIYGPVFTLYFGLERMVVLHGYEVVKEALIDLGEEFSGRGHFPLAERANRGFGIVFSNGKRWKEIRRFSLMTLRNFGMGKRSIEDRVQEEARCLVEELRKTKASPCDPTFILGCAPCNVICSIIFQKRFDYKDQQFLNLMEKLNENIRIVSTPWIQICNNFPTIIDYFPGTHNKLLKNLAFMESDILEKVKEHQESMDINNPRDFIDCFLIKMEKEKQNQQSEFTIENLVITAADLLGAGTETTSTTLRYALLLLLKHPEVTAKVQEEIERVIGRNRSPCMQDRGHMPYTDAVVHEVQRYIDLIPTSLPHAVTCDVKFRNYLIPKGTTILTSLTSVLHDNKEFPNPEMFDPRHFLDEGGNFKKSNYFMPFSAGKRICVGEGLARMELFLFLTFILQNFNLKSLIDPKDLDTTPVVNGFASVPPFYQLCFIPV
How it was run: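 Quantitative high-throughput screen of the Tox21 library using CYP2C19 with proluciferin substrate. Reaction: NADPH regeneration, 37C, 1 h, after 10 min compound preincubation at room temperature. Readout: luminescence.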
On the % scale 0 is the no-effect control and ±100 the full control effect.

Structure (SMILES)	Potency	activity change, negative = inhibition
CCOC(=O)CC(CC(=O)OCC)(OC(C)=O)C(=O)OCC	12.6 µM (active)	–
CCNC(=O)NCCCOc1cccc(CN2CCCCC2)c1	–	19.6% [at 52.9 µM] (inactive)
CC1=CC[C@H](CC=O)C1(C)C	–	-21% (inactive)
CCOC(=O)C(C)(C)C	–	-8.94% (inactive)
Nc1ccc(C(=O)OCC(O)CO)cc1 (stereo not given)	17.4 µM (active)	–
OC[C@@H](O)[C@H](O)[C@@H](O)[C@@H](O)CO	44.8 µM (active)	–
CCCCCC1CCCC(=O)O1 (stereo not given)	79.6 µM (active)	–
COc1ccc(N=Nc2cc(C)c(N=Nc3ccc(S(=O)(=O)O)cc3)cc2OC)cc1	–	-15.8% (inactive)
CC(=O)OCCCc1ccccc1	–	7.15% (inactive)
CCC(C)(CCC(C)C)C(=O)[O-].CCC(C)(CCC(C)C)C(=O)[O-].[Zn+2] (stereo not given)	17.8 µM (active)	–
Cc1nc(C)nc(N2C[C@@H](C)N(c3ccnc([C@@H](C)O)n3)[C@@H](C)C2)n1	–	9.66% [at 52.9 µM] (inactive)

The molecules below were run against Cytochrome P450 2C9 (Homo sapiens) (UniProt P11712) (assay: Cytochrome P450 Family 2 Subfamily C Member 9 (CYP2C9) small molecule antagonists: luciferase reporter qHTS assay (AID 1671198; further: nearly all actives have a fitted effect of over 50% in size; further: potency means the concentration at half of the fitted maximal effect)). Details: P450-Glo CYP2C9 enzyme assay, luciferin luminescence; series mostly up to 115 µM; activity change, negative = inhibition: at the top concentration.
Sequence of Cytochrome P450 2C9 (Homo sapiens) (P11712 whole entry, looked up): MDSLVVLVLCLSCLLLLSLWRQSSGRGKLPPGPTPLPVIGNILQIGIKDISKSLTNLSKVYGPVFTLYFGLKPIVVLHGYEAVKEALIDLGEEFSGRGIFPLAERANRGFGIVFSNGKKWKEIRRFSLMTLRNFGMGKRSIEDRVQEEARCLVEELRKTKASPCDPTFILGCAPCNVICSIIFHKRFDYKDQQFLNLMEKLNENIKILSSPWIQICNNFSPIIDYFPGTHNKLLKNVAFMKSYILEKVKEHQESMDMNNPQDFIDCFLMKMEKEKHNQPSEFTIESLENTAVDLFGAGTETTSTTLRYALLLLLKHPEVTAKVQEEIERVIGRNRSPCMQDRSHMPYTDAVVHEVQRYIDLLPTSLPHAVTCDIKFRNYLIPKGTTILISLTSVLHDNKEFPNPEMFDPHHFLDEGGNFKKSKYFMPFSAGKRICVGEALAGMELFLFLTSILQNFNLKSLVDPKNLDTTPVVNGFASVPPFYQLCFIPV
How it was run: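 CYP2C9 activity was measured with a P450-Glo proluciferin substrate. Enzyme–substrate mix was held with compound for 10 min at room temperature, then NADPH regeneration solution was added for 1 h at 37C. Luciferin product was read as luminescence.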

Structure (SMILES)	activity change, negative = inhibition	Potency
CCCCCC(=O)OCC	-99.9% (inactive)	–
CC(C)=CC(C)(C)C	-8.97% (inactive)	–
O=C(O)c1ccc(OCCN2CCCCC2)cc1	-1.92% [at 53 µM] (inactive)	–
CCCCC/C=C/CC(=O)OC	-15.9% (inactive)	–
CC(C)(C)c1ccc(C=O)cc1	-9.86% (inactive)	–
CCC(O)C(C)(C)C (stereo not given)	1.64% (inactive)	–
C/C=C(\C)C(=O)OCC/C=C\CC	-10.3% (inactive)	–
O=C(c1ccc2c(c1)C(=O)OC2=O)c1ccc2c(c1)C(=O)OC2=O	2.65% (inactive)	–
NC(=O)NNC(N)=O	–	79.6 µM (active)
CCOC(=O)CC(CC(=O)OCC)(OC(C)=O)C(=O)OCC	–	28.3 µM (active)
OC[C@@H](O)[C@H](O)[C@@H](O)[C@@H](O)CO	-8.36% (inactive)	–
CCCCCC1CCCC(=O)O1 (stereo not given)	-7.93% (inactive)	–
COc1ccc(N=Nc2cc(C)c(N=Nc3ccc(S(=O)(=O)O)cc3)cc2OC)cc1	–	63.3 µM (active)
CCC(C)(CCC(C)C)C(=O)[O-].CCC(C)(CCC(C)C)C(=O)[O-].[Zn+2] (stereo not given)	–	17.8 µM (active)

These molecules were tested against Cytochrome P450 1A2 (Homo sapiens) (UniProt P05177) (assay: Cytochrome P450 Family 1 Subfamily A Member 2 (CYP1A2) small molecule antagonists: luciferase reporter qHTS assay (AID 1671199; further: nearly all actives have a fitted effect of over 50% in size; further: potency means the concentration at half of the fitted maximal effect)). Details: P450-Glo CYP1A2 enzyme, luciferin luminescence, 1 h; series mostly up to 115 µM; activity change, negative = inhibition: at the top concentration.
Sequence of Cytochrome P450 1A2 (Homo sapiens) (P05177 whole entry, looked up): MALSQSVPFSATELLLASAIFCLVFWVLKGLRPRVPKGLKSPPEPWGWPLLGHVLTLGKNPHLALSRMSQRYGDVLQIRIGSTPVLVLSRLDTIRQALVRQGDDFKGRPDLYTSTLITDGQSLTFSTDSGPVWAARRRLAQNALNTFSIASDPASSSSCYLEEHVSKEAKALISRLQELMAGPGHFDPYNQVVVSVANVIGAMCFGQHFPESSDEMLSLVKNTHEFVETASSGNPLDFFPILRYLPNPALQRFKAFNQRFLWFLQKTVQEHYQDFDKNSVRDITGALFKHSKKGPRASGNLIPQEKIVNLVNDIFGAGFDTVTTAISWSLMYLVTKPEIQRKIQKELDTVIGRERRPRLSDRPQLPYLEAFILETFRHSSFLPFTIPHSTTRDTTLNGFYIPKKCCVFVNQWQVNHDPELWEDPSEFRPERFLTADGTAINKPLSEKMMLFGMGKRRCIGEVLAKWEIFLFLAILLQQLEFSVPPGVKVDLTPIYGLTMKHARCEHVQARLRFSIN
How it was run: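 P450-Glo CYP1A2 enzyme–proluciferin substrate mix with compound 10 min at room temperature, then NADPH regeneration 1 h at room temperature. Luciferin detection reagent added, luminescence read after 20 min; furafylline positive control.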

Structure (SMILES)	Potency	activity change, negative = inhibition
CC(C)CCC(=O)CCC(C)C	39.9 µM (active)	–
Cc1cccc(C(=O)O)c1[N+](=O)[O-]	63.4 µM (active)	–
C[C@H](CCC(=O)NCC(=O)O)[C@H]1CC[C@H]2[C@@H]3[C@H](O)C[C@@H]4C[C@H](O)CC[C@]4(C)[C@H]3C[C@H](O)[C@]12C	–	-2.67% (inactive)
CC(C)CCCCCCOC(=O)C1CCCCC1C(=O)OCCCCCCC(C)C (stereo not given)	–	-23.8% (inactive)
COCCOCCOCCOC	–	-24.4% (inactive)
O=C(O)C(=O)Nc1cccc(-c2nn[nH]n2)c1	–	-3.63% [at 53 µM] (inactive)
CCN(CCO)c1cccc(C)c1	28.3 µM (active)	–
COC(/C=C(\C)CCC=C(C)C)OC	–	-15.9% (inactive)
CCCCC(CC)COC(=O)c1ccccc1 (stereo not given)	28.3 µM (active)	–
CCCOC(=O)CCCCC(=O)OCCC	22.4 µM (active)	–
CC(Cl)COP(=O)(OCC(C)Cl)OCC(C)Cl (stereo not given)	22.3 µM (active)	–
CCCCC(CC)C(=O)OC(C)C (stereo not given)	–	-15.8% (inactive)
CC(C)CCCC(C)CC=O (stereo not given)	–	-19.4% (inactive)
C1=C\CC/C=C\CC/1	–	-28.8% (inactive)
O=C(O)c1c(Cl)ccc(Cl)c1Cl	–	-17.6% (inactive)
O=C(O)CCNC(=O)c1ccccc1	–	0.657% [at 53 µM] (inactive)
CCCCC(C)C(=O)O (stereo not given)	39.9 µM (active)	–
CCNC(=O)NCCCOc1cccc(CN2CCCCC2)c1	–	14.6% [at 53 µM] (inactive)
CC1=CC[C@H](CC=O)C1(C)C	31.7 µM (active)	–
CCOC(=O)C(C)(C)C	–	-21% (inactive)
Nc1ccc(C(=O)OCC(O)CO)cc1 (stereo not given)	15.5 µM (active)	–
CC(=O)OCCCc1ccccc1	–	-19.2% (inactive)
Cc1nc(C)nc(N2C[C@@H](C)N(c3ccnc([C@@H](C)O)n3)[C@@H](C)C2)n1	–	-16.9% [at 53 µM] (inactive)

These molecules were tested against Voltage-gated inwardly rectifying potassium channel KCNH2 (Homo sapiens) (UniProt Q12809) (assay: Human Ether-a-go-go-Related Gene (hERG) channel small molecule antagonists: fluorescence cell-based qHTS assay (AID 1671200;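 further: hERG-expressing U2OS cells given a thallium stimulus after FluxOR II dye loading; nearly all actives have a fitted effect of over 50% in size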)). Details: hERG-U2OS cells, FluxOR thallium flux fluorescence; series mostly up to 76.8 µM; activity change, negative = inhibition: at the top concentration.
Sequence of Voltage-gated inwardly rectifying potassium channel KCNH2 (Homo sapiens) (Q12809 whole entry, looked up): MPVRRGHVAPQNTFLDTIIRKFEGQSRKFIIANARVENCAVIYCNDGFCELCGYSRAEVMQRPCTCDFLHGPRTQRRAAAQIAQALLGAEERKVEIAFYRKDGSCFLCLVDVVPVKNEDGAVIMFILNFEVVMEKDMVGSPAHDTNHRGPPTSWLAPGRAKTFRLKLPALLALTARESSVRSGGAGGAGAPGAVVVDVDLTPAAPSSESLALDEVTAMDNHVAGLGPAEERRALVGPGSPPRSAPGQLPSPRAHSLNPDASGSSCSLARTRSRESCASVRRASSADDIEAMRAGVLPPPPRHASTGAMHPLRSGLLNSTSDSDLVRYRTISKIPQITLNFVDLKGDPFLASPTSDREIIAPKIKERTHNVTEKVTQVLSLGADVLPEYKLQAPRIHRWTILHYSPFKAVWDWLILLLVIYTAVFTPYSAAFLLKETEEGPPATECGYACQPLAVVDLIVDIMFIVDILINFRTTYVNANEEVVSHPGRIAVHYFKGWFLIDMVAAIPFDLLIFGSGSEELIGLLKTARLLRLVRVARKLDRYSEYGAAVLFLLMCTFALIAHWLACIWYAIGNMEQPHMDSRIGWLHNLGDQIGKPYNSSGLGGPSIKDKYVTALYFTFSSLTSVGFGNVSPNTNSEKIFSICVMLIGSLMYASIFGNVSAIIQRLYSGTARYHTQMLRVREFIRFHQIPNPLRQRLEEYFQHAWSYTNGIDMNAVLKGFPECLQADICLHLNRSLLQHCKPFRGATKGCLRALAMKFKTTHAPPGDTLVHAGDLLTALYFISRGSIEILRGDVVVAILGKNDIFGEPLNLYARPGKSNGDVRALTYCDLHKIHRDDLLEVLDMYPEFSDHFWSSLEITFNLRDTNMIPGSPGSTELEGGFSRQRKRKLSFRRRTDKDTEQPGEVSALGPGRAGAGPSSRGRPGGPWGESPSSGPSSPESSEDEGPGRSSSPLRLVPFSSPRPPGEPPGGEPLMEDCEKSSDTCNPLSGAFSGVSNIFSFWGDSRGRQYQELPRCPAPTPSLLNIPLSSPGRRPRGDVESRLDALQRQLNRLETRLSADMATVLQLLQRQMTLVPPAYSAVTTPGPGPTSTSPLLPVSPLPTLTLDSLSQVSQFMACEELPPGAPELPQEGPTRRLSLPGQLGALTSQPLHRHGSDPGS
How it was run: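 First, 1000 cells per well are seeded and cultured overnight at 37 C. Next, FluxOR II dye is loaded for 1 h at room temperature, protected from light. After 10 more minutes, stimulus is added and fluorescence is read.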

Structure (SMILES)	activity change, negative = inhibition
CC(C)CCC(=O)CCC(C)C	-1.37% (inactive)
Cc1cccc(C(=O)O)c1[N+](=O)[O-]	-0.795% (inactive)
CCCCCC(=O)OCC	6.44% (inactive)
C[C@H](CCC(=O)NCC(=O)O)[C@H]1CC[C@H]2[C@@H]3[C@H](O)C[C@@H]4C[C@H](O)CC[C@]4(C)[C@H]3C[C@H](O)[C@]12C	2.78% (inactive)
CC(C)CCCCCCOC(=O)C1CCCCC1C(=O)OCCCCCCC(C)C (stereo not given)	2.84% (inactive)
CC(C)=CC(C)(C)C	1.73% (inactive)
COCCOCCOCCOC	-1.34% (inactive)
O=C(O)C(=O)Nc1cccc(-c2nn[nH]n2)c1	5.43% [at 35.3 µM] (inactive)
CCN(CCO)c1cccc(C)c1	-4.73% (inactive)
COC(/C=C(\C)CCC=C(C)C)OC	3.43% (inactive)
CCCCC(CC)COC(=O)c1ccccc1 (stereo not given)	-3.37% (inactive)
CCCOC(=O)CCCCC(=O)OCCC	0.473% (inactive)
CC(Cl)COP(=O)(OCC(C)Cl)OCC(C)Cl (stereo not given)	-1.49% (inactive)
CCCCC(CC)C(=O)OC(C)C (stereo not given)	3.66% (inactive)
O=C(O)c1ccc(OCCN2CCCCC2)cc1	7.93% [at 35.3 µM] (inactive)
CCCCC/C=C/CC(=O)OC	-0.688% (inactive)
CC(C)CCCC(C)CC=O (stereo not given)	5.3% (inactive)
CC(C)(C)c1ccc(C=O)cc1	1.51% (inactive)
C1=C\CC/C=C\CC/1	-0.322% (inactive)

Structure (SMILES)	activity change, negative = inhibition
CCC(O)C(C)(C)C (stereo not given)	-3.94% (inactive)
C/C=C(\C)C(=O)OCC/C=C\CC	-3.21% (inactive)
O=C(c1ccc2c(c1)C(=O)OC2=O)c1ccc2c(c1)C(=O)OC2=O	0.0975% (inactive)
O=C(O)c1c(Cl)ccc(Cl)c1Cl	0.4% (inactive)
O=C(O)CCNC(=O)c1ccccc1	0.121% [at 35.3 µM] (inactive)
NC(=O)NNC(N)=O	-1.74% (inactive)
CCCCC(C)C(=O)O (stereo not given)	2.01% (inactive)
CCOC(=O)CC(CC(=O)OCC)(OC(C)=O)C(=O)OCC	4.14% (inactive)
CCNC(=O)NCCCOc1cccc(CN2CCCCC2)c1	1.56% [at 35.3 µM] (inactive)
CC1=CC[C@H](CC=O)C1(C)C	-1.11% (inactive)
CCOC(=O)C(C)(C)C	3.43% (inactive)
Nc1ccc(C(=O)OCC(O)CO)cc1 (stereo not given)	-6.95% [at 35.3 µM] (inactive)
OC[C@@H](O)[C@H](O)[C@@H](O)[C@@H](O)CO	-1.55% (inactive)
CCCCCC1CCCC(=O)O1 (stereo not given)	6.96% (inactive)
COc1ccc(N=Nc2cc(C)c(N=Nc3ccc(S(=O)(=O)O)cc3)cc2OC)cc1	1.28% (inactive)
CC(=O)OCCCc1ccccc1	8.03% (inactive)
CCC(C)(CCC(C)C)C(=O)[O-].CCC(C)(CCC(C)C)C(=O)[O-].[Zn+2] (stereo not given)	0.145% (inactive)
Cc1nc(C)nc(N2C[C@@H](C)N(c3ccnc([C@@H](C)O)n3)[C@@H](C)C2)n1	2.2% [at 35.3 µM] (inactive)

Reference: PubChem BioAssay (Tox21)
